Only some compounds are listed: those with a hit (about 5.2% of all), similar ones and a draw of the others.
esBAF inh – inhibitors of esBAF chromatin remodeling in mouse ES cells; Bmi1-luciferase knock-in reporter, 24 h; 100% = twice the neutral-well signal; reporter increase, % at 12.5 µM; 350,000 compounds, 2% hits; AID 602393; in the data active means activation above about 40%;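 further: a rise in the Bmi1 reporter signal indicates esBAF inhibition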
Vif inh – inhibitors of HIV Vif | HEK293T cells, Vif self-association by quenched fluorescence, imaging, 24 h | inhibition, % at 7.49 µM | 340,000 compounds, 0.35% hits; in the data active means inhibition above about 50%, passing the limit was not always enough
NadD inh – NadD (S. aureus) enzyme inhibition | purified NadD enzyme, colorimetric absorbance read-out | inhibition, % at 20 µM | 360,000 compounds, 0.78% hits | AID 602399; in the data active means inhibition above about 26%
SKN-1 block – blocks SKN-1 activity in C. elegans; AID 624304; inhibition, % at 21.8 µM; 360,000 compounds, 0.49% hits; C. elegans VP596 Pgst-4::GFP/RFP ratio, acrylamide-induced, 24 h;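 active means interference check ratio from 0.5 to 1.5 plus GFP to RFP signal ratio inhibition reaching or exceeding a fixed threshold, cut at about 30% in these data, passing the limit was not always enough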
SMARCA2 act – SMARCA2 function activation, primary screen. MG213 cells, MMTV-luciferase reporter, dexamethasone, overnight. activation, % at 9.1 µM. 370,000 compounds, 1% hits. AID 652017; in the data active means activation above about 7.8%
GRIN3A LBD mod – NR3A (human) ligand-binding domain modulation; 340,000 compounds, 2.5% hits; NR3A LBD differential scanning fluorimetry, Tm shift; 0% = protein alone, 100% = glycine-bound protein; Tm shift relative to glycine control, % at 25 µM; AID 1259313;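 active means melting temperature shift of at least 10% of the positive control shift, at one fixed dose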
SMARCA2 act conf – SMARCA2 activation, confirmation screen; shares compounds with SMARCA2 act; MG213 cells, MMTV-luciferase with dexamethasone, luminescence, overnight; MG213 cells expressing E1A, Rb sequestered; DMSO wells 0%, reference activator 100%; activation, % at 9.1 µM; 3,500 compounds, 30% hits; AID 652260;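 active means activation above its plate's cutoff, the mean activation of tested wells plus 3 SD, cut at about 7.9% in these data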
GAL4-VP16 Luc – counter-screen for SMARCA2 activators: GAL4-VP16 luciferase reporter activation; shares compounds with SMARCA2 act; HEK293 GAL4-VP16 pG5luc reporter, luciferase luminescence; scaled: DMSO wells 0%, SAHA wells 100%; activation, % at 9.1 µM; 3,500 compounds, 41% hits;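 active means activation above the solvent-only control well mean plus 3 SD, averaged across control plates, cut at about 5.2% in these data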
Of the large screens only hits and unclear results are named; the others gave an inactive call (follow-up assays come after a bar, where shown).

C(=N\Nc1nc(Nc2ccccc2)nc(N2CCOCC2)n1)/c1c[nH]c2ccccc12	SMARCA2 act 9.6, GRIN3A LBD mod 18 (no result: esBAF inh, Vif inh, NadD inh, SKN-1 block) | SMARCA2 act conf inactive | GAL4-VP16 Luc 7.7
COC(=O)c1ccc2nc(-c3cccc(Cl)c3)c(Cc3cccc(F)c3)n2c1	SMARCA2 act 11.1 (no result: esBAF inh, Vif inh, GRIN3A LBD mod) | SMARCA2 act conf inactive | GAL4-VP16 Luc inactive
Cc1ccc(N2C(S)=C(C#N)C(=O)NC2c2cccs2)cc1 (centres undefined)	SMARCA2 act 8.0 (no result: esBAF inh, Vif inh) | SMARCA2 act conf inactive | GAL4-VP16 Luc inactive
O=C(c1cccc(Br)c1)N1CCN(C(=O)c2cccc(Br)c2)CC1	SMARCA2 act 8.8 | SMARCA2 act conf inactive | GAL4-VP16 Luc inactive
CC(C)NC(=O)Nc1cccc2c1O[C@H](CN(C)C)[C@H](C)CN([C@@H](C)CO)C2=O	none (no result: Vif inh, NadD inh, SKN-1 block, SMARCA2 act, GRIN3A LBD mod)
COC(=O)[C@H]1[C@H](CO)[C@H]2Cn3c(ccc(-c4cccc(F)c4)c3=O)[C@H]2N1CC1CC1	none (no result: Vif inh, NadD inh, SKN-1 block, SMARCA2 act, GRIN3A LBD mod)
Nc1ccc(S(=O)(=O)Nc2cnc3c(Cl)cccc3n2)cc1	SMARCA2 act 9.1 (no result: esBAF inh) | SMARCA2 act conf 30.7 | GAL4-VP16 Luc inactive
O=C(Nc1nc(-c2nc3ccccc3s2)cs1)c1ccco1	esBAF inh 51.6, SMARCA2 act 12.2 (no result: Vif inh) | SMARCA2 act conf 9.5 | GAL4-VP16 Luc 8.3
Cc1ccc(C(=O)CSc2nnc(-c3ccco3)n2Cc2ccccc2)cc1	SMARCA2 act 11.4 | SMARCA2 act conf inactive | GAL4-VP16 Luc inactive
CCC(=O)Nc1ccc2c(c1)C(=O)N(C)[C@@H]1CC[C@H](CC(=O)NCCc3ccncc3)O[C@H]1CO2	none (no result: Vif inh, NadD inh, SKN-1 block, SMARCA2 act, GRIN3A LBD mod)
Cc1ccc(S(=O)(=O)N(C)C[C@H]2Oc3ccc(NC(=O)c4ccncc4)cc3CC(=O)N([C@H](C)CO)C[C@H]2C)cc1	none (no result: Vif inh, NadD inh, SKN-1 block, SMARCA2 act, GRIN3A LBD mod)
COc1cccc(NC(=O)CN2C(=O)c3cccnc3Oc3ccc(Cl)cc32)c1	SMARCA2 act 8.3 | SMARCA2 act conf inactive | GAL4-VP16 Luc inactive
CN1c2ccc(-c3cccc(F)c3)cc2[C@@H]2[C@@H](CCN2C(=O)c2ccncc2)[C@H]1CO	none (no result: Vif inh, NadD inh, SKN-1 block, SMARCA2 act, GRIN3A LBD mod)
O=C1CC(NNC(=O)c2ccccc2)C(=O)N1 (centres undefined)	none
COC(=O)c1ccc(CSc2nc3ccccc3s2)o1	esBAF inh 46.9, Vif inh inconclusive, SMARCA2 act 14.3 | SMARCA2 act conf inactive | GAL4-VP16 Luc inactive
O=C(/C=C/c1ccc(Cl)cc1)Nc1cc(S(=O)(=O)N2CCOCC2)ccc1N1CCOCC1	SMARCA2 act 8.2 | SMARCA2 act conf inactive | GAL4-VP16 Luc inactive
O=C(NCCN1CCCC1)c1ccc2c(=O)n(CCc3ccccc3)c(=O)[nH]c2c1	SMARCA2 act 8.2 | SMARCA2 act conf 10 | GAL4-VP16 Luc inactive
COc1cc(/C=N/NC(=S)Nc2cccc(S(=O)(=O)N(C)C)c2)ccc1O	SMARCA2 act 9.8 (no result: esBAF inh) | SMARCA2 act conf inactive | GAL4-VP16 Luc 5.8
O=C(Nc1ccccc1C(=O)NCCc1ccccc1)c1ccco1	SMARCA2 act 9.1, GRIN3A LBD mod 15.6 (no result: esBAF inh) | SMARCA2 act conf 10.7 | GAL4-VP16 Luc 7.4
CNC[C@H]1Oc2ccc(NC(=O)Nc3ccc(OC)cc3)cc2C(=O)N([C@@H](C)CO)C[C@@H]1C	none (no result: Vif inh, NadD inh, SKN-1 block, SMARCA2 act, GRIN3A LBD mod)
O=C1ON(Cc2ccccc2)C(c2ccccc2)N1c1ccccc1 (centres undefined)	SMARCA2 act 11 (no result: esBAF inh) | SMARCA2 act conf inactive | GAL4-VP16 Luc inactive
COc1cccc(-c2ccc3c(N)c(C(=O)NC4CC4)sc3n2)c1	SMARCA2 act 12.6 (no result: esBAF inh) | SMARCA2 act conf inactive | GAL4-VP16 Luc 8.5
O=C(OCc1nc2ccccc2s1)c1cc2ccccc2oc1=O	SMARCA2 act 8.2 (no result: esBAF inh, Vif inh, NadD inh, SKN-1 block, GRIN3A LBD mod) | SMARCA2 act conf inactive | GAL4-VP16 Luc 9.1
O=C(NCC1CC1)NC(=O)c1ccccc1F	none (no result: esBAF inh, GRIN3A LBD mod)
CC1CCCN(S(=O)(=O)c2ccc(S(=O)(=O)N3CCCN(Cc4ccccc4)C3)cc2)C1 (centres undefined)	none
COc1ccc(C(C#N)N2N=C(c3ccccc3)CC2c2ccccc2)cc1OC (centres undefined)	SMARCA2 act 13 (no result: esBAF inh) | SMARCA2 act conf inactive | GAL4-VP16 Luc inactive
C=CCSC1=N/C(=C\c2ccc(C(=O)O)cc2)C(=O)S1	none
O=C(Nc1ccc(S(=O)(=O)Nc2nccs2)cc1)C1CC(=O)N(c2ccc(Cl)cc2)C1 (centres undefined)	none
c1cncc(-c2noc(-c3ccc4ccccc4c3)n2)c1	none
C[C@@H]1CN([C@H](C)CO)C(=O)c2cccc(NC(=O)Nc3ccc4c(c3)OCO4)c2O[C@@H]1CN(C)C(=O)Nc1ccccc1	none (no result: Vif inh, NadD inh, SKN-1 block, SMARCA2 act, GRIN3A LBD mod)
O=C(NC1CCCC1)c1ccc(Cl)c(S(=O)(=O)N2CCOCC2)c1	none
O=C(CSc1nc2ccccc2s1)N/N=C/c1ccco1	SMARCA2 act 8.8 (no result: esBAF inh) | SMARCA2 act conf 8.9 | GAL4-VP16 Luc inactive
CCCC#Cc1cnc2c(c1)C(=O)N([C@@H](C)CO)C[C@H](C)[C@@H](CN(C)S(=O)(=O)c1ccccc1)O2	none (no result: Vif inh, NadD inh, SKN-1 block, SMARCA2 act, GRIN3A LBD mod)
Cc1ccccc1OCC(=O)NC1=NCCS1	esBAF inh 44.5, SMARCA2 act 9.0 | SMARCA2 act conf inactive | GAL4-VP16 Luc 12.0
O=C(Nc1ccc(-c2ccccc2)cc1)c1ccco1	none
CCNC(=O)[C@H]1[C@H](CO)[C@H]2Cn3c(ccc(-c4ccccc4)c3=O)[C@@H]1N2C(=O)C1CC1	none (no result: Vif inh, NadD inh, SKN-1 block, SMARCA2 act, GRIN3A LBD mod)
COc1ccccc1-c1ccc([C@@H]2[C@@H](CO)N(C(=O)C3CCOCC3)[C@H]2C#N)cc1	none (no result: Vif inh, NadD inh, SKN-1 block, SMARCA2 act, GRIN3A LBD mod)
COc1cc(OC)c(-c2nc3cnccc3n2C)cc1OC	none
CCc1nn(CC(=O)N2CCN(c3ccc(OC)cc3)CC2)c(=O)c2cc3occc3n12	SMARCA2 act 8.4 | SMARCA2 act conf inactive | GAL4-VP16 Luc inactive
C[C@H](CO)N1C[C@H](C)[C@H](CN(C)C(=O)Cc2ccncc2)Oc2ncc(C#CC3(O)CCCC3)cc2C1=O	none (no result: Vif inh, NadD inh, SKN-1 block, SMARCA2 act, GRIN3A LBD mod)
COc1cc(/C=N/NC(=O)c2nc(C)cc(C)n2)ccc1O	SMARCA2 act 8.9 (no result: esBAF inh) | SMARCA2 act conf inactive | GAL4-VP16 Luc inactive
COc1ccccc1N1CCN(C(CNS(C)(=O)=O)c2cccnc2)CC1 (centres undefined)	none (no result: esBAF inh)
CSc1nc(Cl)cc(Nc2ccc(O)cc2)n1	SMARCA2 act 14 (no result: esBAF inh) | SMARCA2 act conf inactive | GAL4-VP16 Luc inactive
O=C(NN=Cc1c(O)ccc2ccccc12)c1ccc2c(c1)OCO2	none
CC(C)(C)c1nnc(NC(=O)c2ccc3c(c2)OCO3)s1	SMARCA2 act 10 (no result: esBAF inh) | SMARCA2 act conf 8.4 | GAL4-VP16 Luc 6.4
Cc1ccc(C2CC(=O)C=C(Nc3ccc(Cl)cc3)C2)cc1 (centres undefined)	SMARCA2 act 9.9 (no result: esBAF inh) | SMARCA2 act conf inactive | GAL4-VP16 Luc inactive
COc1ccccc1-c1ccc2n(c1=O)C[C@@H]1[C@@H](CO)[C@H](C(=O)NC3CCC3)N(C(=O)C3CCC3)[C@H]21	none (no result: Vif inh, NadD inh, SKN-1 block, SMARCA2 act, GRIN3A LBD mod)

Screening data from PubChem BioAssay.
